What follows are sequences tested against FNTB (assay: pooled miR-30 sensor sort-seq; sequence = guide strand). Conditions: shRNA.
TCCTCCTTCAAATCGCATCTGC showed a sensor-assay potency score (higher = more potent) of -0.214.
With TTGACTGCTGCATATGTGGGTG the sensor-assay potency score (higher = more potent) was -0.313.
With TTCTGTAGAAAGTATGTAGTGG the sensor-assay potency score (higher = more potent) was 0.598.
TACTTTTGCCTGTTCTATGGAC showed a sensor-assay potency score (higher = more potent) of -0.547.
For TTGAACTTGTAAGAACTGAAGA, the sensor-assay potency score (higher = more potent) was -0.977.
For TAGAAAGTATGTAGTGGCCTGG, the sensor-assay potency score (higher = more potent) was -0.497.
TAAACCTTGTCTGACTGGGGAG showed a sensor-assay potency score (higher = more potent) of -0.535.
TACTGAAGAAGCTTCTCTCTGT gave a sensor-assay potency score (higher = more potent) of 0.515.
Work on TTTCAGATAATGGAAGTGCTTC yielded a sensor-assay potency score (higher = more potent) of -0.367.
ATCTGTAGCCACTATCTGGGGG was tested, and the sensor-assay potency score (higher = more potent) was -0.8.
In the case of AAGGTGTGGATACTGACCGGGT, the sensor-assay potency score (higher = more potent) is reported as -0.0926.
Sequence TACAAGGTGGTTGAACTTGTAA has a sensor-assay potency score (higher = more potent) of -0.905.
TCATGCAACATGGCTCCGCTGC was tested, and the sensor-assay potency score (higher = more potent) was -1.29.
Work on TTTGCCTGTTCTATGGACGTGA yielded a sensor-assay potency score (higher = more potent) of 0.213.
For TTAAGCTCCTCAAAACCTGGGA, the sensor-assay potency score (higher = more potent) was -0.317.
Sequence TTGTAAGAACTGAAGACCTCTT has a sensor-assay potency score (higher = more potent) of 0.275.

These sequences were tested against FOXK1 in the same assay as above. Conditions: shRNA.
TTGCTGCAAACTCTGCTGCCAG was tested, and the sensor-assay potency score (higher = more potent) was -1.02.
Sequence TTGGGTCGCAAGGAGCTGCAAA has a sensor-assay potency score (higher = more potent) of -0.645.
In the case of TTTGGGAATACCGGTACTCTGG, the sensor-assay potency score (higher = more potent) is reported as -1.08.
TGGATCTTGATGGCCGTGCTGG was tested, and the sensor-assay potency score (higher = more potent) was -0.887.
TTTGATAAAGTAACGGTTCAAA showed a sensor-assay potency score (higher = more potent) of -0.935.
In the case of ATGAGGAACTCGAACTCGCGGC, the sensor-assay potency score (higher = more potent) is reported as -0.982.
TTGCCGGCTAAACTGTTCGTGG showed a sensor-assay potency score (higher = more potent) of -1.1.
TAAACTGTTCGTGGGAACCGCA showed a sensor-assay potency score (higher = more potent) of -0.882.
Sequence TTCTTTGTGATAGAGCGACGTG has a sensor-assay potency score (higher = more potent) of -0.986.
In the case of TTTGACTCATCCTTGGGGCTGT, the sensor-assay potency score (higher = more potent) is reported as 0.206.
Sequence TGATAGAGCGACGTGAACTGGA has a sensor-assay potency score (higher = more potent) of 0.268.
Sequence TTCAAAGAGAGGTTGTGCCGGA has a sensor-assay potency score (higher = more potent) of 0.647.

The sequences below were run against FOXN4 in the same assay as above. Conditions: shRNA.
Work on TTCAGAGACAGGTTGTGCCGCA yielded a sensor-assay potency score (higher = more potent) of 0.475.
Sequence TAGATCTCGCTCACAGGCAGGC has a sensor-assay potency score (higher = more potent) of -0.142.
TCAGCTTGTCCAACTCCTCAGG gave a sensor-assay potency score (higher = more potent) of -0.891.
For TTGAGATGAATGCACAGCCACG, the sensor-assay potency score (higher = more potent) was -1.27.
TCAGTGTTCATGTCGGTGCTGA was tested, and the sensor-assay potency score (higher = more potent) was -0.14.
ATGTTGATGAAGTCTACAGGAG was tested, and the sensor-assay potency score (higher = more potent) was -1.25.
TGAGTTTCGAATAATTCCTGAC was tested, and the sensor-assay potency score (higher = more potent) was -0.212.
TCCTCCATCTTGTCGATGCGGG was tested, and the sensor-assay potency score (higher = more potent) was -1.47.
TTGCCATCTGCTGCAGCCGAGG showed a sensor-assay potency score (higher = more potent) of -1.85.
ATTCCTGACATTATGGATGAGG showed a sensor-assay potency score (higher = more potent) of -0.583.
TGAAGCTGTAGATCTCGCTCAC gave a sensor-assay potency score (higher = more potent) of 0.304.
Further: reference of the scale not given here.
